Results taken from PubChem BioAssay (NCATS).
Results filed as inconclusive are left out. Unmarked numbers belong to inactive results. Activity calls are given as the source filed them. Calls come from the whole dose curve; as a rule, active = well fitted cell-killing curve with a large enough effect; inconclusive = small, poorly fitted or top-dose-only effect; inactive = flat fitted curve, though single readings scatter.

Assay: Cell Viability - LYMP2-010 (AID 981); note: nearly all actives have a fitted effect of over 55% in size
Details: LYMP2-010 lymphoblastoid cell viability, qHTS; series mostly up to 92.2 µM; activity, negative = cytotoxicity: at the top concentration
From the text: NIH Chemical Genomics Center [NCGC]
NIH Molecular Libraries Screening Centers Network [MLSCN]
National Institutes of Environmental Health Sciences [NIEHS]
National Toxicology Program [NTP]
We have developed a 1536-well cell-based assay for quantitative high throughput screening (qHTS) against a number of cell lines to determine in vitro cytotoxicity of small molecules. This particular assay uses a human lymphoblastoid cell line (LYMP2-010) purchased from Coriell Institute for Medical Research.
NCGC Assay Protocol Summary:
The CellTiter-Glo luminescent cell viability assay (Promega) is a homogeneous method to measure the number of viable cells in culture. The end point readout of this assay is based on quantitation of intracellular ATP, an indicator of metabolic activity, using the luciferase reaction. Luciferase catalyzes the oxidation of beetle Luciferin to oxyluciferin and light in the presence of ATP. The luminescent signal is proportional to amount of ATP present.
Using the CellTiter-Glo luminescent cell viability assay, the amount of cellular ATP was measured in the lymphoblastoid cell line with complete culture medium following compound treatment for 24 hours. The assay was performed in opaque white Kalypsys 1536-well plates. In the screen, tetraoctylammonium bromide was used as positive control. Library compounds were measured for their ability to cause acute toxicity in the cell line, as reflected by a decrease in intracellular ATP levels, in a concentration-dependent manner. […] AC50 values were determined from concentration-response data modeled with the standard Hill equation.
qHTS protocol for CellTiter Glo lymphoblastoid cellular assay
[Step] [Parameter] [Value] [Description]
1. Reagent; 5 uL; 2500 lymphoblastoid cells/well
2. Time; 5 hr; 37 C incubation
4. Controls; 23 nL; Tetraoctylammonium bromide 6.4pM to 92 uM
5. Time; 24 hr; 37 C incubation
6. Reagent; 5 uL; CellTiter Glo reagent
7. Time; 30 min; Room Temperature
8. Detection; Luminescence; Viewlux plate reader
Keywords: cell viability, cytotoxicity, lymphoblastoid cell line, luminescence, NTPHTS, NTPHTS_NCGC, NIEHS, DSSTox, MLSMR, MLSCN, NIH Roadmap, qHTS, NCGC
% is set by controls: 0 for no effect and ±100 for the full control effect; potency is the fitted concentration of half-maximal effect.

Compared with `CC(C)COC(=O)c1ccccc1C(=O)OCC(C)C`, `COC(=O)c1ccccc1C(=O)OC` is higher in “activity, negative = cytotoxicity” value: -13.4% for the first, -9.68% for the second.

First: Cc1ccccc1O
Second: Oc1ccccc1Cl
The “activity, negative = cytotoxicity” value of the first is lower: -8.64% for the first, -3.46% for the second.

Compared with `CC(C)(c1ccc(OCC2CO2)cc1)c1ccc(OCC2CO2)cc1` (stereo not drawn), `c1ccc(Nc2ccc3ccccc3c2)cc1` is higher in “activity, negative = cytotoxicity” value: -29.8% for the first, -14.7% for the second.

Going from `O=Cc1ccccc1` to `CC(=O)/C=C/c1ccccc1`, the “activity, negative = cytotoxicity” value rises from -7.3% to -5.87%.

First: CCOc1cc(C=O)ccc1O
Second: CCOC(=O)c1ccccc1N
The “activity, negative = cytotoxicity” value of the first is higher: -6.35% for the first, -7.45% for the second.

First: Oc1c(Cl)c(Cl)c(Cl)c(Cl)c1Cl
Second: c1ccc2c(c1)-c1cccc3cccc-2c13
The “activity, negative = cytotoxicity” value of the first is lower: -21.5% for the first, -0.444% for the second.

In the case of `Oc1ccccc1O`, the Potency was 20 µM (active).
